We go through 16 compounds from PubChem BioAssay (NCI).

The panel holds about 83,000 compounds, 20% with a hit somewhere; the sample as a whole holds those more often.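 Method: cells in 96-well plates; compound added at one concentration; 48 h incubation; percent growth measured; values under 10 scored active.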 Values without a mark were called inactive. Calls of active or inactive are those of the source.

For the assay, the system named is MDA-MB-468 breast. Briefly: NCI-60 one-dose screen, 48 h (100 = growth as untreated, 0 = no growth, -100 = all killed). The following applies: 10 µM unless noted.
As to `c1ccc(-c2cc(-c3cc(-c4ccccc4)on3)no2)cc1`, the growth is 84.9%.
Consider `C=C1c2c(Cl)ccc(O)c2C(O)=C2C(=O)[C@]3(O)C(O)=C(C(N)=O)C(=O)[C@@H](N(C)C)[C@@H]3[C@@H](O)[C@H]12`, for which the growth was -4.52% (active).
Next, `Nc1nc(-c2cccc([N+](=O)[O-])c2)c(N=Nc2ccc(Br)cc2)s1`: -45.7% (active); `c1ccc(C2=Nc3ccccc3SC2)cc1`: 122%.
For `O=C(O)c1ccc2c(c1Cl)C(=O)c1ccccc1C2=O`, the growth was 88.9%.
Turning to `C=CC[P+](c1ccccc1)(c1ccccc1)c1ccccc1`, the growth was 10.9%.
In the case of `Cc1[nH]c(C(=O)Nc2ccccc2OC2CCN(CCN3CCOCC3)CC2)c(Cl)c1Cl`, the growth was 91.6%.
Take `NCCCNc1nc2ccccc2c2c(=O)c3cccc(Cl)c3sc12`: the growth was -80.2% (active).
In the case of `COc1cc(OC)c(C2SCC(=O)N2Nc2ncnc3ccccc23)cc1OC` (stereo unspecified), the growth was 111%.
Consider `CCOC(=O)CO`, for which the growth is 99%.
For `OCCN1CCOCC1`, the growth is 117%.
`Oc1ccccc1/C=N/NC(=S)NC1CC2C=CC1C2` (stereo unspecified): the growth is 73.1%.
For the compound `CCCCOc1nc2ccc(OC)cc2cc1-c1cc(-c2ccc(Cl)cc2)nc(-c2ccc(Cl)cc2)c1`, the growth is 95.2%.
Under `Cc1cc(-c2ccccc2)cc(SC#N)[n+]1[O-]` stands 34.8%.
Under `Cn1c(C#N)ccc1-c1ccc(F)c(NC(=O)c2ccc(F)cc2)c1` stands 35.6%; under `CN1C(=O)N(C)C2C1NN=c1s/c(=C\c3ccc(Cl)cc3Cl)c(=O)n12` (stereo unspecified), 27.4%.
